Holding throughout (settings): Compound concentration 20.0 uM, Protein concentration 2.0 uM, Result type QC Liability
For assay [1], the target named is Tyrosine-protein kinase ABL1 (Homo sapiens) (UniProt P00519).
Assay [2] concerns the target Cyclin-dependent kinase 2 (Homo sapiens) (UniProt P24941).
The target of assay [3] is Casein kinase I isoform delta (Homo sapiens) (UniProt P48730).
The target of assay [4] is Glycogen synthase kinase-3 beta (Homo sapiens) (UniProt P49841).
Assay [5] concerns the target Mitogen-activated protein kinase 1 (Homo sapiens) (UniProt P28482).
The target in assay [6] is T1, Aurora kinase A (Homo sapiens) (UniProt O14965).
T1 sequence (whole entry): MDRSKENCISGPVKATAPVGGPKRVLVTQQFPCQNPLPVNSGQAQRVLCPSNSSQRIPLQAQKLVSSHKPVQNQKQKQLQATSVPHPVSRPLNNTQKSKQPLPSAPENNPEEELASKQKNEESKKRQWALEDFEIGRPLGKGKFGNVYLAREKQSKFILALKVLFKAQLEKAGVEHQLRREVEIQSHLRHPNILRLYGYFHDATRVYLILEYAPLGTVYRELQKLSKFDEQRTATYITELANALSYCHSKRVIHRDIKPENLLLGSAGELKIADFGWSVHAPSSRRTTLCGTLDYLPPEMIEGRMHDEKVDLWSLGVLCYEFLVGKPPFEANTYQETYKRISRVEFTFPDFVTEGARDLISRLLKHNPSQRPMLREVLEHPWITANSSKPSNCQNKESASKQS

Where “and” joins values, the source holds several entries; their conditions need not be identical. Equal values may be shown once.

Sequence of Tyrosine-protein kinase ABL1 (Homo sapiens) (P00519 whole entry): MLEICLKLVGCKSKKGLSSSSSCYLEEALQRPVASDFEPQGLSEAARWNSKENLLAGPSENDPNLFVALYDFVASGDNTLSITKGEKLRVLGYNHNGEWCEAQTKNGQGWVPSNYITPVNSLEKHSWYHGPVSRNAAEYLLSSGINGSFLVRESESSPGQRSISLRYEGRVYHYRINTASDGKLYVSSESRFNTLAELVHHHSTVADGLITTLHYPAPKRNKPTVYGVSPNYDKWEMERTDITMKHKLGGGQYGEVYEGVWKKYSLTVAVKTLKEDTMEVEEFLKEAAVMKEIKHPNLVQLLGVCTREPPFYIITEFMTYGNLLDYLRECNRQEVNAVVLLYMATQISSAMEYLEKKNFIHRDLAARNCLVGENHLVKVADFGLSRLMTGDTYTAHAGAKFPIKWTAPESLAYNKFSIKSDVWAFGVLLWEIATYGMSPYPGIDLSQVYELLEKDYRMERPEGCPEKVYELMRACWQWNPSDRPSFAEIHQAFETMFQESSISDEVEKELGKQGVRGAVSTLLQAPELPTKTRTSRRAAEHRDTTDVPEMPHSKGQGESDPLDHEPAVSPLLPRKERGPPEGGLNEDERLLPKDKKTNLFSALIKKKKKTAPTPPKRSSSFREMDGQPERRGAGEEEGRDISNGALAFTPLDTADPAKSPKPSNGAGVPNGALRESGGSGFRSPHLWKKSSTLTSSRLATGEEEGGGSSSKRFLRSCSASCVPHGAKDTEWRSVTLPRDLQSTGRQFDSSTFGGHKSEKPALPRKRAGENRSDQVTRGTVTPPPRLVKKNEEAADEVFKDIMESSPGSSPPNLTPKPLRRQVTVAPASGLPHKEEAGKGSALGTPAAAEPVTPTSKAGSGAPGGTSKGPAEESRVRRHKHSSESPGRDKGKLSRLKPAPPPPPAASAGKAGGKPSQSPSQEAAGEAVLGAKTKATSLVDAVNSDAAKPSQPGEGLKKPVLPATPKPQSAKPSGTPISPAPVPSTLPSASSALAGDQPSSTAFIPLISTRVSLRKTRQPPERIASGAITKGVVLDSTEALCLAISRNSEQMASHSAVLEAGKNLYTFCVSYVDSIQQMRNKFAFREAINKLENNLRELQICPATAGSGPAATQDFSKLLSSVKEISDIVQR
Sequence of Mitogen-activated protein kinase 1 (Homo sapiens) (P28482 whole entry): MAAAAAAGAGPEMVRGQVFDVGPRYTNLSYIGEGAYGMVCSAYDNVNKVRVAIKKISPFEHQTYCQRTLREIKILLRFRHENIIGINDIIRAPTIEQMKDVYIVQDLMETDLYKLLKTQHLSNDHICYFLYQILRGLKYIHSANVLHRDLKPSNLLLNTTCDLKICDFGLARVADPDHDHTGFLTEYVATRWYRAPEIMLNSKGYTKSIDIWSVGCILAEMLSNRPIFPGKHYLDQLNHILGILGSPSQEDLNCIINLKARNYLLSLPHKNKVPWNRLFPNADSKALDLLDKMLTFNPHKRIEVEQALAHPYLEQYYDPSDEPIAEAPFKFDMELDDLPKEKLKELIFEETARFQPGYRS
Sequence of Casein kinase I isoform delta (Homo sapiens) (P48730 whole entry, looked up, canonical isoform): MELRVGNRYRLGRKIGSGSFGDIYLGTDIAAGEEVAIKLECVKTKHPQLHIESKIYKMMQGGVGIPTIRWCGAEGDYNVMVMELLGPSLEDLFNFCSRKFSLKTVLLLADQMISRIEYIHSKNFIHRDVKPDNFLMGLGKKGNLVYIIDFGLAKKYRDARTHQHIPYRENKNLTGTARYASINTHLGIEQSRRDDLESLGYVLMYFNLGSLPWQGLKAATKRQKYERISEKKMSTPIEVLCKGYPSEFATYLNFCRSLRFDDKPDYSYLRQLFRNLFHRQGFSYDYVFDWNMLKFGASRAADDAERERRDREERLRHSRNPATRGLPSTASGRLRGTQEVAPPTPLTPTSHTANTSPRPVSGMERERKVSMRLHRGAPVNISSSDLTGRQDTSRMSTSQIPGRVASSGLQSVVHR
Sequence of Glycogen synthase kinase-3 beta (Homo sapiens) (P49841 whole entry, looked up): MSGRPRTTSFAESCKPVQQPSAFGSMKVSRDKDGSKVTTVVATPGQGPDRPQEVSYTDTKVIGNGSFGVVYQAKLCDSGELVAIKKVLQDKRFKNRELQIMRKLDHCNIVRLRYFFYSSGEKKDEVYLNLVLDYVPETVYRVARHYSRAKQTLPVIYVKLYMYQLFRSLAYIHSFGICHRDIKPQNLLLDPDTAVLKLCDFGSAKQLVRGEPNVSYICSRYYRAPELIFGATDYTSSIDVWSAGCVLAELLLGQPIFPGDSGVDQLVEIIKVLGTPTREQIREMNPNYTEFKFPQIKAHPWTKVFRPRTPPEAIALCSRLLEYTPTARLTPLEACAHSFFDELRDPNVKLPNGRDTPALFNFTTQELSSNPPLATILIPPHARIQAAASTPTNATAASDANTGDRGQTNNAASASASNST

As a reminder, the ΔTm is the change in melting temperature against a reference sample. `COc1cc(F)ccc1-c1cc(Nc2cc(CS(C)(=N)=O)ccn2)ncc1F` (centres undefined): the ΔTm amounted to 5.35 °C in assay [1]; 5.7 °C in assay [2]; 1.19 °C in assay [3]; 11 °C in assay [4]; 0.27 °C in assay [5]; 6.53 °C in assay [6].

With `COc1cc(O)c(C(CC(=O)N2C[C@H](C)C[C@H](C)C2)c2ccc3c(c2)OCO3)c(OC)c1` (some centres undefined), the ΔTm in assay [1] is 4.29 °C; in assay [2], 0.29 °C; in assay [3], 0.17 °C; in assay [4], 1 °C; in assay [5], 0.25 °C; in assay [6], 0.33 °C.

For the compound `Cc1c(CCC(=O)O)cccc1NC(=O)[C@@H](c1ccc(-c2cncc(Cl)c2)c(F)c1)C1CCCC1`, the ΔTm is 1.34 °C in assay [1]; -0.35 °C in assay [2]; -0.06 °C in assay [3]; 0.61 °C in assay [4]; -0.61 °C in assay [5]; 4.78 °C in assay [6].

As for `CCOC(=O)N1CCC(CN(Cc2ccc(Cl)cc2)Cc2ccc([N+](=O)[O-])s2)C1` (centres undefined), the ΔTm in assay [1] is 0.47 °C; in assay [2], 0.83 °C; in assay [3], 1.17 °C; in assay [4], -0.64 °C; in assay [5], 0.21 °C; in assay [6], -0.41 °C.

In the case of `CCCCCCC(Sc1nc(Cl)cc(NCc2ccc(-c3ccccc3)cc2)n1)C(=O)O` (centres undefined), the ΔTm was -0.03 °C in assay [1]; -0.83 °C in assay [2]; 0 °C in assay [3]; 0 °C in assay [4]; 0 °C in assay [5]; -1.22 °C in assay [6].

Regarding `C[C@@H](Oc1cc(-n2cnc3ccc(OC4CCN(C)CC4)cc32)sc1C(N)=O)c1ccccc1Cl`, the ΔTm in assay [1] was 1.32 °C; in assay [2], -0.97 °C; in assay [3], 0.23 °C; in assay [4] it was 1.25 °C; in assay [5], 0.3 °C; in assay [6], 0.44 °C.

Take `CN(CCCCCCC1=C(c2cc(F)cc(F)c2)CCCc2cc(O)ccc21)CCCCS(=O)(=O)CCCC(F)(F)F`: the ΔTm in assay [1] is -0.9 °C; in assay [2], -0.47 °C; in assay [3], 0.28 °C; in assay [4], 0 °C; in assay [5], -9.1 °C; in assay [6], 0.84 °C.

Consider `Cc1cc(-c2ccnc(Nc3cnn(C)c3)n2)ccc1CNC(=O)N1CC(OC(C)C)C1`, for which the ΔTm in assay [1] amounted to 6.49 °C; in assay [2], 1.31 °C; in assay [3], 0.77 °C; in assay [4], 0.38 °C; in assay [5], 0.39 °C; in assay [6], 8.06 °C.

As for `O=C(O)CCCCCC[C@@H]1C(=O)NC(=O)N1CCC(O)C1CCCCC1` (some centres undefined), the ΔTm is 0.19 °C in assay [1]; 0.46 °C in assay [2]; -0.02 °C in assay [3]; 0.34 °C in assay [4]; -0.39 °C in assay [5]; -0.24 °C in assay [6].

For `CN1CCN(C(=O)c2ccc(N(C)c3ncc(C(F)(F)F)c(N[C@@H]4CCC[C@@H]4C(N)=O)n3)cc2)CC1`, the ΔTm is -0.2 °C in assay [1]; 0.48 °C in assay [2]; 0.31 °C in assay [3]; 0.51 °C in assay [4]; 0.25 °C in assay [5]; -0.13 °C in assay [6].

As to `CC(C)(O)c1coc(S(=O)(=O)NC(=O)Nc2c3c(cc4c2CCC4)CCC3)c1`, the ΔTm in assay [1] came to 0.65 °C; in assay [2], 1.24 °C; in assay [3] it was 0.37 °C; in assay [4], 0.29 °C; in assay [5] it was 0.43 °C; in assay [6], 0.25 °C.

As to `CNC(=O)c1ccc(C)c(-n2c(C)cc(OCc3ccc(F)cc3F)c(Br)c2=O)c1`, the ΔTm in assay [1] is -0.5 °C; in assay [2] it was -0.88 °C; in assay [3], -0.45 °C; in assay [4] it was -1.44 °C; in assay [5] it was -0.46 °C; in assay [6] it was -1.48 °C.

For `N#CN1CC[C@H](C(=O)Nc2nc3c(s2)CN(C(=O)CN=[N+]=[N-])CC3)C1`, the ΔTm in assay [1] is 0.16 °C; in assay [2] it was 0.34 °C; in assay [3] it was 0.24 °C; in assay [4], -0.2 °C; in assay [5] it was 0.64 °C; in assay [6], -0.99 °C.

As for `O=C(Cc1ccccc1)Nc1nnc(N2CC[C@@H]3[C@H]2CN3c2cccnn2)s1`, the ΔTm was 0.18 °C in assay [1]; 0.43 °C in assay [2]; -0.16 °C in assay [3]; -0.46 °C in assay [4]; 0.3 °C in assay [5]; -0.66 °C in assay [6].

With `O=C(N[C@H](Cc1ccccc1)C(=O)O)c1cccc(OCc2cccnc2)c1`, the ΔTm in assay [1] was 0.31 °C; in assay [2] it was 1.19 °C; in assay [3] it was -0.02 °C; in assay [4], 0.45 °C; in assay [5] it was 0.21 °C; in assay [6], -0.05 °C.

As to `O=C(Nc1cccc(Nc2nccc(Nc3cccc(C(F)(F)F)c3)n2)c1)C1CC1`, the thermal shift (ΔTm) in assay [1] came to 1.63 °C; in assay [2], 1.44 °C; in assay [3] it was 1.09 °C; in assay [4], 3.86 °C; in assay [5] it was 0.42 °C.

On to `Cc1cn([C@H](C)CC#N)c(=O)c2cc(Cn3nc(C(F)F)cc3Cl)nn12`, for which the shift in melting temperature (ΔTm) in assay [1] was 0.14 °C; in assay [2], -0.62 °C; in assay [3] it was -0.16 °C; in assay [4], -0.46 °C; in assay [5], 0.16 °C; in assay [6], -1.16 °C.

As for `CCC(=O)N[C@H]1CC[C@@H](C(=O)N(C)c2ccc(-c3nc4ccccc4o3)cc2)C1`, the thermal shift (ΔTm) in assay [1] was 0.73 °C; in assay [2] it was 0.83 °C; in assay [3], 0.61 °C; in assay [4] it was -0.48 °C; in assay [5], 0.13 °C; in assay [6], 0.03 °C.

Take `CCc1c(-c2ccc3[nH]ncc3c2)cnc(N)c1-c1ccc(O)cc1`: the ΔTm in assay [1] was found to be 1.38 °C; in assay [2], 2.8 °C; in assay [3] it was 1.28 °C; in assay [4], 1.03 °C; in assay [5] it was 0.44 °C; in assay [6], 3.28 °C.

As for `CCOC(=O)/N=C(\N)c1ccc(OCc2cccc(COc3ccc(C(C)(C)c4ccc(OC(=O)OCC)cc4)cc3)c2)cc1`, the ΔTm was 0.03 °C in assay [1]; -3.47 °C in assay [2]; -11.2 °C in assay [3]; -4.21 °C in assay [4]; -11.6 °C in assay [5]; -7.28 °C in assay [6].

In the case of `CC(=O)c1c(C)c2cnc(Nc3ccc(N4CCNCC4)cn3)nc2n(C2CCCC2)c1=O`, the ΔTm in assay [1] was 0.35 °C and -0.02 °C; in assay [2], 1.06 °C and 0.93 °C; in assay [3] it was 0.19 °C and 0.01 °C; in assay [4], 0.23 °C and 0.63 °C; in assay [5] it was 0.09 °C and 0.31 °C; in assay [6], -0.85 °C and 0.31 °C.

As to `COc1cc2nc(C)nc(N[C@H](C)c3cc(N)cc(C(F)(F)F)c3)c2cc1O[C@H]1CCOC1`, the ΔTm in assay [1] is -0.37 °C; in assay [2], 0.99 °C; in assay [3], 0.27 °C; in assay [4], 0.96 °C; in assay [5] it was 0.04 °C; in assay [6], 0.75 °C.

As for `Cc1cc(OCCC(C)(C)O)cc(C)c1-c1ccc(F)c2c1CC[C@H]2Oc1ccc2c(c1)OC[C@H]2CC(=O)O`, the ΔTm in assay [1] is -2.63 °C; in assay [2], -3.73 °C; in assay [3], -1.62 °C; in assay [4], -4.17 °C; in assay [5], -8.53 °C; in assay [6] it was -3.22 °C.

For the compound `Cn1cc(C(=O)O)c2ccc(N3CCC(OCc4c(-c5c(Cl)cccc5Cl)noc4C4CC4)CC3)cc21`, the thermal shift (ΔTm) was 0.5 °C in assay [1]; 0.93 °C in assay [2]; 1.17 °C in assay [3]; 0.23 °C in assay [4]; 0.52 °C in assay [5]; -1.5 °C in assay [6].

As for `CCNc1ccc(-c2nn(-c3ccccc3C)c3c2C(C)Cc2nc(NC(=O)OC)sc2-3)cn1` (centres undefined), the ΔTm in assay [1] is 0.34 °C; in assay [2], 0.64 °C; in assay [3], 0.19 °C; in assay [4] it was -0.97 °C; in assay [5] it was -0.13 °C; in assay [6], 1.08 °C.

Source of the values: ChEMBL document CHEMBL5308504, “Tm Shift (DSF) assay results for EUbOPEN Chemogenomics Library” (2023).
